High-throughput results (PubChem BioAssay)
IL1B secr inh = qHTS for Inhibitors of Inflammasome Signaling: IL-1-beta AlphaLISA Primary Screen | THP-1 LPS/ATP IL-1B secretion, AlphaLISA, 16 h; hits give low values | activity change, % at 57.5 µM | 360,000 compounds, 4.7% hits | AID 743279, 2014; in the data active = activity change below about -50%; inconclusive = mostly about -30% to -49%; note: % is set by controls: 0 for no effect and ±100 for the full control effect
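THP-1 cells pretreated 1 hr with compounds (up to 57.5 uM final), then stimulated with LPS (250 ng/mL final) plus ATP (1.25 mM final); secreted IL-1B measured by AlphaLISA after 16 hr, decreased signal indicating inhibition.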
HepG2 tox = qHTS for Inhibitors of TGF-b: Cytotox Counterscreen; HepG2 CAGA-GFP viability, ATP luminescence, 18 h; Potency, µM (titrated, usually from 46.1 µM), without a hit: at the highest dose activity change, negative = cytotoxicity, most hits filed as cytotoxic; 410,000 compounds, 0.76% hits; note: potency is the fitted concentration of half-maximal effect
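HepG2 CAGA-GFP cells (1000/well, DMEM with 1% FBS) received compound, then TGF-beta at 500 pg/mL final, and were incubated 18 hours at 37 degrees C. Viability was read by CellTiter-Glo luminescence. Media-only wells were set as complete cell-killing and DMSO as no toxicity.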
DT40 TDP1 CPT = qHTS for Inhibitors of human tyrosyl-DNA phosphodiesterase 1 (TDP1): qHTS in cells in presence of CPT. chicken DT40 Tdp1-/-;hTDP1 cells + 20 nM CPT, ATP luminescence, 48 h. Potency, µM (highest dose often 46.2 µM), without a hit: top-dose activity change, negative = growth inhibition, hits mostly inhibitors. 420,000 compounds, 12% hits; note: potency is the fitted concentration of half-maximal effect; % is set by controls: 0 for no effect and ±100 for the full control effect; nearly all actives have a fitted effect of over 55% in size
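Chicken DT40 Tdp1-/- cells complemented with human TDP1, 400 cells/well, exposed to compounds plus 20 nM camptothecin for at least 48 h at 37 C; viability read as ATP content by CellTiter-Glo luminescence.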
TGFb inhibitor = qHTS for Inhibitors of TGF-b; HepG2 CAGA-GFP TGF-b/SMAD3 reporter, GFP fluorescence, 18 h; TGF-beta stimulated, 500 pg/mL final; Potency, µM (highest dose often 46.1 µM), without a hit: at the top dose activity, negative = inhibition, usual class: inhibitors; 410,000 compounds, 1.2% hits; note: potency is the fitted concentration of half-maximal effect; % is set by controls: 0 for no effect and ±100 for the full control effect; nearly all actives have a fitted effect of over 65% in size
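First, reporter cells (HEPG2 CAGA-GFP) rested 2 h at 37 degrees C. Next, compounds were pinned in and TGF-beta added to 500 pg/mL final. After 18 h, GFP was imaged per cell and summed per well.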
TDP1 block = qHTS Assay for Inhibitors of Tyrosyl-DNA Phosphodiesterase (TDP1); Tyrosyl-DNA phosphodiesterase 1 (Homo sapiens), Q9NUW8; recombinant TDP1, AlphaScreen DNA substrate cleavage; Potency, µM (series often up to 130 µM), without a hit: at the top dose activity change, negative = inhibition, actives largely listed as inhibitors; 350,000 compounds, 0.28% hits; AID 485290, 2010; note: potency is the fitted concentration of half-maximal effect; % is set by controls: 0 for no effect and ±100 for the full control effect; nearly all actives have a fitted effect of over 40% in size
Target sequence (Q9NUW8 whole entry, looked up): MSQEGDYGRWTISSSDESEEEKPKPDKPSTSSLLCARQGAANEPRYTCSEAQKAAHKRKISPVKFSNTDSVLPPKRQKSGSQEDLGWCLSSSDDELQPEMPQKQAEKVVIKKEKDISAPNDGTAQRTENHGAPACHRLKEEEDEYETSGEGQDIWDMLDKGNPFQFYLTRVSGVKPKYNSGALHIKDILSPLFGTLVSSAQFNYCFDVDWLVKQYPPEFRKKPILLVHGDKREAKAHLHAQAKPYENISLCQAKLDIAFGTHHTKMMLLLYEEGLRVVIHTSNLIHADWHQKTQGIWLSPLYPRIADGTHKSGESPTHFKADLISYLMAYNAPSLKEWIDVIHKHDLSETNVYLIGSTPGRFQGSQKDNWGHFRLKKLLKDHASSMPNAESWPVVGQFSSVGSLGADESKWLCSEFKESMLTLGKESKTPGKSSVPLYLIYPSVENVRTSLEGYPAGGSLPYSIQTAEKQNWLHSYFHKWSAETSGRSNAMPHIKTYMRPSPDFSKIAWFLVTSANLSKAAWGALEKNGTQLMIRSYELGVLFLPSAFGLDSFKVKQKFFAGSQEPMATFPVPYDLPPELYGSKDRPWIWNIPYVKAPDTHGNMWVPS
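Tdp1 1 nM final; 15 min RT w/ cpd; substrate 15 nM, 5 min; beads 10 ug/ml, 10 min; AlphaScreen read. Neg ctrl: no enzyme.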
TDP1 cell noCPT = qHTS for Inhibitors of human tyrosyl-DNA phosphodiesterase 1 (TDP1): qHTS in cells in absence of CPT. DT40 Tdp1-/- hTDP1 cells, no CPT, ATP luminescence, 48 h. Potency, µM (highest dose often 46.2 µM), inactives show at the top dose activity change, negative = growth inhibition, most hits filed as inhibitors. 420,000 compounds, 15% hits. AID 686978, 2013; note: potency is the fitted concentration of half-maximal effect; % is set by controls: 0 for no effect and ±100 for the full control effect; nearly all actives have a fitted effect of over 55% in size
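No-CPT arm: Tdp1-/-;hTDP1 DT40 cells (400/well) plus compounds, incubated ≥48 hr at 37 °C. Readout CellTiter-Glo luminescence.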
* hit, by the source's call; ? = inconclusive; . = not tested or not shown; [ ] = remark or other dose. This is a sample that favours compounds with a hit; in the whole collection about 19% have one here. Unless noted, calls come from the whole dose curve; as a rule, active = well fitted curve in the direction sought with a large enough effect; inconclusive = small, poorly fitted or top-dose-only effect, or another doubt; inactive = no such curve, though single readings can be large; an effect the other way counts as inactive or inconclusive.

SMILES	IL1B secr inh	HepG2 tox	DT40 TDP1 CPT	TGFb inhibitor	TDP1 block	TDP1 cell noCPT
O=C(Nc1ccccc1Cl)N(Cc1nc2ccccc2c(=O)[nH]1)Cc1cccs1	-2	-21%	?	-2%	1%	?
CC(C)c1ccc(NC(=O)c2cc(S(=O)(=O)N3CCCCC3)cn2C)cc1	.	-15%	-15%	18%	7%	-13%
Cc1ccc2c(c1)NC(=O)C(CC(=O)Nc1ccccc1Cl)O2 (centres undefined)	.	-22%	-18%	0%	2%	-27%
CCOc1ccc(NC(=O)c2cc3c(s2)-c2ccccc2OC3)cc1	.	-1%	?	7%	5%	?
COc1ccccc1NC(=O)CN1CCN(CC(=O)Nc2ccc(OC)c(OC)c2)CC1	-24	-4%	-21%	-1%	.	0%
CCOC(=O)C1CCN(C(=O)Cn2nc(CC)n3c(cc4sccc43)c2=O)CC1	.	4%	?	?	-2%	18µM*
Cc1cc(C(=O)NC2CCCc3c2cnn3-c2ccccc2F)nc(C)n1 (centres undefined)	-14	3%	?	?	2%	?
COc1ccc(CN2CCCC(C(=O)c3ccc(Cl)cc3)C2)cc1Cn1cccn1 (centres undefined)	-92*	-22%	?	?	3%	?
CCN1CCN(c2ccc(S(=O)(=O)N3CCCCC3)cc2N)CC1	15	-2%	-17%	-2%	3%	21%
CCC1(c2ccccc2)C(=O)N(C(=O)OC(C)(C)C)N1C(=O)OC(C)(C)C (centres undefined)	?	-42%	4%	-18%	.	4%
COc1ccc(-c2noc(=O)n2CC(=O)N2CCC(Cc3ccccc3)CC2)cc1	-5	3%	?	-19%	0%	23µM*
O=c1c(S(=O)(=O)c2ccccc2)cn(Cc2ccc(F)cc2)c2cc(N3CCOCC3)c(F)cc12	.	7%	21µM*	2%	4%	15µM*
CCC(Sc1nc2ccccc2c(=O)n1CCc1ccc(OC)c(OC)c1)C(=O)N(CC)CC (centres undefined)	.	-28%	6.5µM*	?	3%	6.5µM*
CS(=O)(=O)c1ccc(Cl)c(C(=O)OCC(=O)NC2CCCCCCC2)c1	8	3%	-1%	4%	0%	3%
O=C(CSc1nc2ccccc2c(=O)[nH]1)Nc1ccccc1N1CCOCC1	34	-35%	-27%	-13%	2%	-25%
Cc1ccccc1NC(=O)CSc1c(C(C)C)cnc2c1c(=O)n(C)c(=O)n2C	.	-3%	-52%	-20%	3%	?
C[C@H](CO)N1C[C@H](C)[C@H](CN(C)S(=O)(=O)c2cccc(F)c2)Oc2cc(Br)ccc2S1(=O)=O	-16	-19%	26µM*	0%	.	21µM*
Cc1ccc(NC(=O)COc2ccc3c(c2)OCO3)c(C)c1	3	6%	-5%	-12%	0%	?
Cc1ccc(CCNC(=O)CN2C(=O)COc3ccc(S(=O)(=O)N4CCCCCC4)cc32)cc1	.	-28%	16µM*	?	-3%	16µM*
CCCNC(=S)N1CCN(c2nc(C)nc3sc4c(c23)CCCC4)CC1	-74*	-19%	?	-29%	2%	?
CC(N=C1NS(=O)(=O)c2ccccc21)C(=O)NCc1ccc(F)cc1 (centres undefined)	20	-5%	8%	1%	1%	-17%
COc1ccc(-c2cc(C(=O)N/N=C/c3ccc4c(c3)OCO4)c3ccccc3n2)c(OC)c1	-17	11µM*	9.2µM*	-1%	6%	1.8µM*
CCOC(=O)C1(CC2CC2)CCN(Cc2ccc3cccc(F)c3n2)CC1	?	-28%	21µM*	-20%	3%	16µM*
CC(=O)/C=C/c1ccccc1O	-1	-6%	0%	-2%	-2%	?
O=S(=O)(c1ccc(NC(=S)N2CCN(c3ccc(O)cc3)CC2)cc1)N1CCOCC1	5	0%	?	6%	0%	12µM*
SMILES	IL1B secr inh	HepG2 tox	DT40 TDP1 CPT	TGFb inhibitor	TDP1 block	TDP1 cell noCPT
O=C(CSc1ccc(Cl)cc1)Nc1cccc(NC(=O)c2ccco2)c1	-66*	0%	?	0%	4%	-26%
CC(=O)Nc1cccc(NC(=O)/C=C/c2ccc(S(=O)(=O)N3CCOCC3)cc2)c1	?	-14%	?	-13%	3%	-25%
Cc1noc(C)c1-c1ccc2ncnc(N3CCC(C(=O)O)CC3)c2c1	.	.	?	.	.	-3%
NC(=O)c1cccn1Cc1ccccc1Cl	1	2%	?	-3%	6%	?
NC(=S)N/N=C/c1ccc(-c2ccccc2)o1	-24	-34%	?	?	7%	?
CCOc1ccccc1CNC(=O)CN1C(=O)CCc2cc(S(=O)(=O)N3CCCCC3)ccc21	.	-17%	?	-6%	-1%	21µM*
COc1cccc(CN2CCN(C(=S)NCc3ccc(Cl)cc3)CC2)c1	-27	-24%	?	?	6%	21µM*
C=Cc1ccccc1Cl	.	.	.	.	12%	.
Fc1cccc(CSc2ccc3nnc(-c4cccnc4)n3n2)c1	17	-33%	?	?	5%	16µM*
CC1=CC(=O)O[C@@H]1[C@@]1(C)C[C@H]2OC(=O)C[C@H]3[C@@H](C)C(=O)C(O)=C1[C@@]23CO	10	0%	5%	25%	.	5%
Cc1ccc2nc(N/N=C\c3ccc([N+](=O)[O-])o3)nc(-c3ccccc3)c2c1	-59*	-5%	23µM*	-5%	0%	?
CCNc1nc(SCC(=O)Nc2ccc(Cl)c(Cl)c2)nc(N(C)C)n1	13	-6%	?	25%	3%	15µM*
O=C(Nc1ccccc1N1CCN(C(=O)c2ccccc2)CC1)c1ccc(Br)o1	-1	4%	?	-21%	7%	21µM*
CC1(C)Cc2cccc(OCC(=O)N3CCN(c4ccccc4F)CC3)c2O1	30	-4%	?	-1%	-16%	?
CC(C)c1ccc(OCc2ccc(C(=O)N3CCN(c4ccccn4)CC3)cc2)cc1	-2	-16%	?	?	6%	21µM*
